PubChem BioAssay (NCATS)
Records with an inconclusive call do not appear. Values without a mark were called inactive. Calls follow the shape of the full dose curve.

Assay: qHTS assay for small molecule disruptors of the mitochondrial membrane potential - 1 hr assay (AID 651754); also: nearly all actives have a fitted effect of over 35% in size
Settings: series mostly up to 92.2 µM; ratio change, negative = depolarisation: at the top concentration
Text: National Center for Advancing Translational Sciences [NCATS]
NIH Chemical Genomics Center [NCGC]
National Institutes of Environmental Health Sciences [NIEHS]
National Toxicology Program [NTP]
Mitochondrial membrane potential (MMP), one of the parameters for mitochondrial function, is generated by mitochondrial electron transport chain that creates an electrochemical gradient by a series of redox reactions. This gradient drives the synthesis of ATP, a crucial molecule for various cellular processes. Measuring MMP in living cells is commonly used to assess the effect of chemicals on mitochondrial function. […] The dye accumulates in the mitochondria of healthy cells as aggregates, with red fluorescence. The mitochondrial potential collapses and the dye can no longer accumulate in the mitochondria and remains in the cytoplasm in monomers, with green fluorescence.
2,000 HepG2 cells in 5 uL/well were dispensed into black, clear-bottom 1536-well plates using a Multidrop Combi (Thermo Scientific) dispenser. The assay plates were incubated overnight at 37C to allow cells to attach to the wells, followed by the transfer of 23 nL compound or DMSO vehicle by a pin tool (Kalypsys). The plates were incubated for 1 hr at 37C and 5% CO2, followed by the addition of 5 uL of 2X Mito-MPS dye (BD Biosciences) into each well using Flying Reagent Dispenser (Aurora Discovery) and then following 30 min incubation at 37C. Fluorescence intensity (490nm excitation and 535nm emission for monomers; and 540nm excitation and 590nm emissions for aggregates) was measured using an Envision plate reader.
% is scaled to controls: 0 for no effect and ±100 for the full control effect.

With `C=C(C)C(=O)OCCCCCC` as the molecule, how does the “ratio change, negative = depolarisation” value read?
Its value is -1.4%.

With `Cc1ccccc1Br` as the molecule, how does the “ratio change, negative = depolarisation” value read?
The value was 1.1%.

Which “ratio change, negative = depolarisation” value does the source give for `C=CC(=O)NC(C)C` here?
The value was -1.1%.

For `Cc1cccc(C(=O)O)c1`, which “ratio change, negative = depolarisation” value is on record?
Its value is 0.234%.

For `C=CCOC(=O)COCCC(C)C`, which “ratio change, negative = depolarisation” value is on record?
Its value is 2.31%.

With `CCCCC(CC)C(=O)O` (stereo not given) as the molecule, how does the “ratio change, negative = depolarisation” value read?
Its value is 0.119%.

Which “ratio change, negative = depolarisation” value does the source give for `O=C(O)c1cccc([N+](=O)[O-])c1` here?
Its value is -2.13%.

For `c1ccc2[nH]cnc2c1`, which “ratio change, negative = depolarisation” value is on record?
Its value is 1.01%.

With `c1ccc(Oc2ccccc2)cc1` as the molecule, how does the “ratio change, negative = depolarisation” value read?
Its value is -4.05%.

Which “ratio change, negative = depolarisation” value does the source give for `O=C1OC(=O)c2cc([N+](=O)[O-])ccc21` here?
The value was -0.441%.

With `CCCCCCCN` as the molecule, how does the “ratio change, negative = depolarisation” value read?
The value was -5.5%.

With `CCCCCCC=O` as the molecule, how does the “ratio change, negative = depolarisation” value read?
The value was -11.9%.

With `CCCCC(CC)CO` (stereo not given) as the molecule, how does the “ratio change, negative = depolarisation” value read?
The value was 0.254%.

Which “ratio change, negative = depolarisation” value does the source give for `CCC(C)(C)C` here?
Its value is 4.27%.

With `CCCCCCCCCCCCOCC1CO1` (stereo not given) as the molecule, how does the “ratio change, negative = depolarisation” value read?
The value was -2.57%.

With `C1CCC2OC2C1` (stereo not given) as the molecule, how does the “ratio change, negative = depolarisation” value read?
The value was -1.87%.

Which “ratio change, negative = depolarisation” value does the source give for `ICCc1ccccc1` here?
The value was 3.74%.

For `CC(=O)c1nccs1`, which “ratio change, negative = depolarisation” value is on record?
The value was -0.519%.

Which “ratio change, negative = depolarisation” value does the source give for `O=C(O)c1ccccc1C(=O)O` here?
Its value is 5.17%.

Which “ratio change, negative = depolarisation” value does the source give for `O=Cc1cccc(Br)c1` here?
The value was -1.73%.

For `Cc1ccc(Cl)cc1`, which “ratio change, negative = depolarisation” value is on record?
Its value is 4.99%.

With `Nc1c(Cl)cc(Cl)cc1Cl` as the molecule, how does the “ratio change, negative = depolarisation” value read?
Its value is 2.93%.

For `O=C(O)CNC(=O)c1ccc(CO)o1`, which “ratio change, negative = depolarisation” value is on record?
The value was -1.13%.

Which “ratio change, negative = depolarisation” value does the source give for `CC(=O)OCCC(C)C` here?
Its value is -4.79%.

With `CC(C)C=O` as the molecule, how does the “ratio change, negative = depolarisation” value read?
The value was -2.94%.

For `CC(C)=CCC/C(C)=C/C=O`, which “ratio change, negative = depolarisation” value is on record?
The value was 1.98%.

With `C=C(C)OC(C)=O` as the molecule, how does the “ratio change, negative = depolarisation” value read?
Its value is 2.63%.

Which “ratio change, negative = depolarisation” value does the source give for `C1CCCC1` here?
The value was 1.2%.

With `CC(C)C(C)C` as the molecule, how does the “ratio change, negative = depolarisation” value read?
The value was -1.19%.

For `O=Cc1ccccc1Cl`, which “ratio change, negative = depolarisation” value is on record?
Its value is -1.11%.

With `CNc1ccccc1` as the molecule, how does the “ratio change, negative = depolarisation” value read?
Its value is -1.6%.

For `CC(C)N(C)C`, which “ratio change, negative = depolarisation” value is on record?
The value was 1.64%.

Which “ratio change, negative = depolarisation” value does the source give for `CC(CCl)OC(C)CCl` (stereo not given) here?
The value was 5.44%.

With `O=P(O)(OCc1ccccc1)OCc1ccccc1` as the molecule, how does the “ratio change, negative = depolarisation” value read?
Its value is 4.37%.

For `CCC(C)O` (stereo not given), which “ratio change, negative = depolarisation” value is on record?
Its value is 2.29%.

Which “ratio change, negative = depolarisation” value does the source give for `CCC(O)C(C)(C)C` (stereo not given) here?
The value was 4.11%.

With `Fc1ccccc1` as the molecule, how does the “ratio change, negative = depolarisation” value read?
Its value is 0.951%.

Which “ratio change, negative = depolarisation” value does the source give for `CC(C)(C)OC=O` here?
Its value is 10.2%.

Which “ratio change, negative = depolarisation” value does the source give for `BrC(Br)C(Br)Br` here?
The value was 1.3%.

With `N#CC1(O)CCCCC1` as the molecule, how does the “ratio change, negative = depolarisation” value read?
Its value is -2.38%.
